Results from ChEMBL document CHEMBL3433997, “St. Jude Leishmania screening dataset” (2016).

target: Glucose transporter (Leishmania mexicana) (UniProt O61059); test: ST_JUDE_LEISH: Cytotoxicity at 2uM final concentration against transgenic Leishmania Mexicana promastigotes LmGT2 that are glucose transport deficient and complemented with the L. Mexicana glucose transporter 2. Activity is measured by DNA content using SYBR green in vitro; type: functional

Point of comparison: `CCc1cccc(NC(=O)c2ccc(CN3CCCN(CC4CCCCC4)CC3)cc2)c1`, inhibition 13.4%. Against it:
- CCNC(=O)NC1CCN(Cc2c(-c3cccs3)nc3ccccc3c2C(=O)N[C@@H](C)C2CCCCC2)CC1 — lower, -0.86%
- O=C(Nc1ccc(Cl)cc1)c1ccc(CN2CCCN(Cc3ccccc3)CC2)cc1 — lower, 1.45%
- O=C(NCCCCN1CCC(c2ccc3c(c2O)CCCC3)CC1)c1ccc(-c2ccc(Cl)cc2)cc1 — lower, 2.37%
- NCCCNc1ccc(-c2ccc(NC(=O)Nc3cc(C(F)(F)F)ccc3F)cc2)cn1 — lower, 1.11%
- N#Cc1cccc(CN(Cc2ccc(Cl)c(Cl)c2)S(=O)(=O)c2cccc([N+](=O)[O-])c2)c1 — lower, 4.05%
- O=C(/C=N/O)Nc1ccccc1[N+](=O)[O-] — lower, 0.39%
- COc1ccc(CNC2CCN(C)CC2)cc1-c1ccc(S(=O)(=O)NCCc2ccccn2)s1 — lower, 0.29%
- Cc1cc(N(C)C)nc(Nc2ccc(NC(=O)C(C)Oc3ccccc3)cc2)n1 (stereo not given) — lower, 9.35%
- CC(C)Cn1cc(C2CCN(CCN3CCC(CNC(=O)c4ccc(NC(=O)c5ccc(Cl)cc5)cc4)CC3)CC2)c2ccccc21 — lower, 4.99%
- OC1CCCN(Cc2ccc(-c3cccc(-c4nc5ccccc5[nH]4)c3)cc2)C1 (stereo not given) — lower, 2.79%
- Cc1ccc(NCc2cccc(F)c2)cc1S(=O)(=O)N[C@@H]1CCN(C#N)C1 — lower, 1.18%
- Cc1cccc2nc(-c3ccc(-c4cccc(NC(=O)Nc5ccc(F)c(F)c5F)c4)cc3)[nH]c12 — lower, 0.59%
- Cc1ccc(C(C(=O)Nc2ccc(N3CCNCC3)c(Cl)c2)c2ccccc2)cc1 (stereo not given) — lower, 1.72%
- Cc1c(OC(C)C)nc2ccccc2c1C(=O)N[C@H](c1cccc(F)c1)C1CC1 — lower, -0.32%
- Cc1nc(N)nc(N)c1OCCCCOc1ccccc1 — lower, 2.4%
- O=c1cc(NCCCNCc2cc3c(Cl)cccc3s2)[nH]c2ccccc12 — lower, -2.02%
- CCOc1cc(C(=O)Nc2ccc3nc(N(CC)CC)cc(C)c3c2)cc(OCC)c1OCC — lower, -3.87%
- Oc1ccc2[nH]c(-c3ccc(OC(F)(F)F)cc3)nc2c1CNC1CCCC1 — lower, 3.64%
- CCNc1cc(C(=O)N[C@@H](Cc2ccccc2)[C@H](O)CN[C@H](C)c2ccccc2)cc(N2CCCC2=O)c1 — lower, -0.89%
- COc1cccc(O)c1CN1CCC2(CCCN(Cc3ccc(F)cc3)C2)C1 (stereo not given) — lower, -0.21%
- Cc1cc(N2CCCCC2)nc2ccc(NC(=O)c3cncc(Br)c3)cc12 — lower, 6.57%
- CC(CN1CCN(C)CC1)C(=O)Nc1cccc(-c2ccc(-c3nc4ccccc4[nH]3)s2)c1 (stereo not given) — lower, -3.97%
- CC1CN(CC(O)Cn2c3ccc(Br)cc3c3cc(Br)ccc32)CC(C)O1 (stereo not given) — lower, 3.29%
- O=C(NCCCCN1CCC(O)(c2ccc3c(c2)OCO3)CC1)c1ccc(NC(=O)c2ccc(Cl)cc2)cc1 — lower, -1.6%
- CN(C)CCNC(=O)c1ccc2c(c1)ncn2-c1cc(OCc2ccccc2C(F)(F)F)c(C(N)=O)s1.CN(C)CCNC(=O)c1ccc2ncn(-c3cc(OCc4ccccc4C(F)(F)F)c(C(N)=O)s3)c2c1 — lower, 1.86%
- Cc1ccc(NC(=O)N2CCC(n3c(-c4ccccc4)nc4cccnc43)CC2)cc1F — lower, 5.43%
- Nc1nc(N)c2c(n1)CCc1cc(Br)ccc1-2 — lower, 2.4%
- CN(C)Cc1ccc2cc(NC(=O)c3ccc(-c4ccc(Cl)cc4)cc3)ccc2c1 — lower, 2.55%
- O=C(Nc1cccc(CN2CCCN(Cc3ncc[nH]3)CC2)c1)c1ccc(-c2ccccc2)cc1 — lower, 2.54%
- O=C(Nc1ccc(Cl)cc1)Nc1cccc(-c2ccc(-c3nc4ccccc4[nH]3)cc2)c1 — lower, 1.94%
- COc1ccc(NCc2cccc(-c3cccc(CNCCc4ccccc4)c3)c2)cc1 — lower, -1.32%
- COc1ccc(-c2ccc(CNC(=O)c3cccc(C#N)c3)c(F)c2)cc1CN1CCCN(C)CC1 — lower, 0.55%
- CCCN1CCN(c2cc(NCC)c3c4c(onc24)-c2ccccc2C3=O)CC1 — lower, 6.9%
- Nc1nc(Nc2cccc(Cl)c2)ncc1C(=O)NCc1ccncc1 — lower, 8.62%
- Fc1ccc(-c2cncc(-c3ccc(F)cc3)n2)cc1 — lower, 8.06%
- CCC(C)NC(=O)Nc1cccc(-c2cccc(-c3nc4cccc(C)c4[nH]3)c2)c1 (stereo not given) — lower, 11.5%
- CCCNCc1ccc(-c2ccc(CN(CCOC)C(=O)c3cccc(C#N)c3)cc2)nc1 — lower, 3.74%
- Cc1cc(N[C@@H](Cc2ccccc2)C(=O)NCc2cccs2)nc(NCCc2cccnc2)n1 — lower, 1.02%
- O=[N+]([O-])c1ccc(N2CCCN(C(=S)Nc3ccc(F)cc3Br)CC2)nc1 — lower, 1.29%
